Test results from PubChem BioAssay (NCATS).
Inconclusive results are not listed. Activity calls are given as the source filed them. Calls come from the whole dose curve.

Each compound was assayed against Thyroid hormone receptor beta (Homo sapiens) (UniProt P10828) (assay: qHTS assay for small molecule agonists of thyroid hormone receptor beta signaling (AID 588545)). Conditions: TR-UAS-bla GripTite HEK 293, beta-lactamase ratio, agonist mode, 18 h, percent of T3 response, DMSO as zero; series mostly up to 76.7 µM; activation: at the top concentration.
Source text: NIH Chemical Genomics Center [NCGC]
U.S. Environmental Protection Agency [EPA]
National Institutes of Environmental Health Sciences [NIEHS]
National Toxicology Program [NTP]
Thyroid hormone receptor (TR) belongs to nuclear hormone receptor superfamily. There are two subtypes for TR: TR-alpha and TR-beta. TR-beta plays a major role in regulating plasma cholesterol levels and it mediates the biological activities of thyroid hormone. Screening environmental chemicals on TR-beta signaling will provide important information for the mechanism of compound action.
NCGC Assay Protocol Summary
Using a beta-lactamase reporter-gene under control of the TR response element, a cell-based assay [GeneBLAzer TR-UAS-bla-GripTite assay developed by Invitrogen] was used to measure TR-beta signaling in agonist mode. TR-UAS-bla-GripTite HEK 293 cells were used with assay medium containing 2% charcoal/dextran FBS, 0.1 mM NEAA and 1 mM sodium pyruvate. The assay was performed in clear bottom black Greiner 1536-well plates. T3 was used as a positive control in the screen. Library compounds were measured for their ability to stimulate the reporter gene activity. Compounds were screened in a titration series in 1536-well format. The fluorescence intensity (405 nm excitation, 460/530 nm emission) was measured using an EnVision plate reader. Data was normalized relative to T3 control (10 nM, 100%), and DMSO only wells (basal, 0%). Concentration-response titration points for each compound were fitted to the Hill equation yielding concentrations of half-maximal stimulation (EC50) and maximal response (efficacy) values.
qHTS protocol for TR-beta beta-lactamase assay in agonist mode
[Step] [Parameter] [Value] [Description]
1. Reagent; 6 uL; 2500 cells/well
2. Incubation; 37 C for 4 hrs
- Dose response; start 3.8 uM, 1:3 dilutions, duplicates in first column
- Two columns of each 10 and 0.4 nM (finals) concentrations.
5. Incubation; 37 C for 18 hrs
6. Detection reagent; 1 uL of CCF4-dye
7. Incubation; RT for 2 hrs
8. Detection; Fluorescence; Envision plate reader

Chain of Thyroid hormone receptor beta (Homo sapiens) (P10828 whole entry, looked up): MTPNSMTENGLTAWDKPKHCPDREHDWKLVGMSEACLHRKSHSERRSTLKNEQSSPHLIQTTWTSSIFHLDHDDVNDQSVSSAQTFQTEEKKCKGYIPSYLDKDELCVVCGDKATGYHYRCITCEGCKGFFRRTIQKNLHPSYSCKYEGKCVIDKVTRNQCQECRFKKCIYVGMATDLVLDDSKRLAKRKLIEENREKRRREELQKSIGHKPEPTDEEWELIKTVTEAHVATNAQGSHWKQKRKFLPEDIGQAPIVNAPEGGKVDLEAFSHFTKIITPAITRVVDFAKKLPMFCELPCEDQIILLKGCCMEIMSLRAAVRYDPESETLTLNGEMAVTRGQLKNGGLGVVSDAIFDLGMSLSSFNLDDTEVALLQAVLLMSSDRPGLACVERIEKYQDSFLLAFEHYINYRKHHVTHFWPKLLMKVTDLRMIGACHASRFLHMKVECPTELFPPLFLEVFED

| SMILES | outcome | activation |
| --- | --- | --- |
| OCCOc1ccccc1 | inactive | – |
| C=C(C)[C@H]1Cc2c(ccc3c2O[C@@H]2COc4cc(OC)c(OC)cc4[C@@H]2C3=O)O1 | – | -10.7% (inactive) |
| C[C@]12C/C(=C/O)C(=O)C[C@@H]1CC[C@@H]1[C@@H]2CC[C@@]2(C)[C@H]1CC[C@]2(C)O | – | -12.8% (inactive) |
| Nc1ccncc1 | – | 2.52% (inactive) |
| CNCC(O)c1ccc(O)cc1 (stereo not drawn) | – | -7.32% (inactive) |
| CCOP(=S)(OCC)Oc1cc(C)nc(C(C)C)n1 | inactive | – |
| Oc1cc(Cl)ccc1Oc1ccc(Cl)cc1Cl | – | 1.24% (inactive) |
| C[C@H]1O[C@@H](O[C@H]2[C@@H](O)C[C@H](O[C@H]3[C@@H](O)C[C@H](O[C@H]4CC[C@@]5(C)[C@H](CC[C@@H]6[C@@H]5CC[C@]5(C)[C@@H](C7=CC(=O)OC7)CC[C@]65O)C4)O[C@@H]3C)O[C@@H]2C)C[C@H](O)[C@@H]1O | – | -5.17% (inactive) |
| CCCC(C)(COC(N)=O)COC(=O)NC(C)C (stereo not drawn) | inactive | – |
| Oc1ccc(Cl)cc1Cc1ccccc1 | inactive | – |
| c1ccc2c(c1)Nc1ccccc1S2 | inactive | – |
| Oc1cccc2cccnc12 | inactive | – |
| Oc1ccccc1-c1ccccc1 | inactive | – |
